Screening results: PubChem BioAssay, National Center for Advancing Translational Sciences (NCATS)
Most compounds without a hit are left out; they make up all but 3.1% or so of the library.
HEK293 cAMP cs: parental HEK293 cAMP activation (counter-screen) | parental HEK293 CNG cAMP sensor, membrane potential fluorescence | Potency, µM (highest dose often 57.1 µM), for the others: top-dose activation, actives largely listed as activators | hit rate 2.5% among 73,000 | AID 938; note: % of control where 0% means no effect; nearly all actives have a fitted effect of over 55% in size
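Parental HEK 293 cells stably expressing a modified CNG channel (no TSHR) report cAMP rise as membrane depolarization. Membrane potential dye with 100 uM RO 20-1724 was loaded for 60 min at room temperature, then compound added for 30 min; fluorescence read at 590 nm.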
IkB sig inh: suppresses IkB signaling in ABC-DLBCL reporter cells | ABC-DLBCL IkBa-CBG/CBR dual luciferase ratio, 4 h; response scale: scaled: untreated 0%, proteasome inhibitor 100% | Potency, µM (titrated, usually from 57.1 µM), for inactives: top-dose IkBa stabilization activation | hit rate 0.04% among 110,000 | AID 445; active = well fitted curve in the direction sought with a large enough effect in the signal ratio, not every such curve was filed as active; inconclusive = small, poorly fitted or top-dose-only effect, or a change in a side signal; the % refers to the signal ratio;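 note: the direction sought is a rising ratio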
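In this assay, an IκBα–CBG68 fusion accumulates when IKK-driven degradation is blocked; native CBR normalizes for cell number. OCI-Ly3 cells were treated 4 h with compound and doxycycline, then green and red light read after Chroma-Glo addition.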
p53ts 32C tox: cytotoxicity in p53ts cells at permissive temperature; H1299-p53A138V at 32C, ATP luminescence viability, 24 h; hit rate 0.93% among 130,000; Potency, µM (highest dose often 46.1 µM), for inactives: at the top dose activity change, negative = cytotoxicity, most hits filed as cytotoxic;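 note: 0% = DMSO and -100% = full killing by reference compound; nearly all actives have a fitted effect of over 55% in size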
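Viability by ATPlite luminescence after 24 h compound treatment (up to 46 uM) at the permissive 32C. Cells are H1299 carrying p53 A138V. Scale runs from DMSO basal to 100 uM tamoxifen as full kill; AC50 from Hill fits.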
p53ts 39C tox: p53ts cell cytotoxicity, nonpermissive temperature | H1299-p53A138V viability at 39C, ATP luminescence, 24 h | Potency, µM (titrated, usually from 46.1 µM), for inactives: at the top dose activity change, negative = cell killing, actives largely listed as cytotoxic | AID 902 | hit rate 1.5% among 130,000; note: % is set by controls: 0 for no effect and ±100 for the full control effect; nearly all actives have a fitted effect of over 55% in size
Imprint erasure: inducers of genomic imprint erasure in mouse ES cells | hit rate 0.02% among 110,000 | Potency, µM (series often up to 60.7 µM), without a hit: at the top dose activity change, positive = activation, usual class: activators | mouse ES Peg3-LacZ reporter, beta-gal luminescence, 40 h
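Each well holds 300 Peg3LacZ-Neo (maternal) female ES cells incubated 40 h at 37C, 5% CO2. LacZ is measured by BetaGlo luminescence, with AC50 and maximum efficacy derived from dose-response curves.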
TSHR ag: activates the human thyroid stimulating hormone receptor. P16473. HEK293-CNG-TSHR cells (CNG channel as cAMP sensor), membrane potential dye, cAMP. Potency, µM (titrated, usually from 57.1 µM), inactives show top-dose activation, usual class: activators. hit rate 0.48% among 73,000. AID 926; active = well fitted activation curve with a large enough effect in the main read-out, with a control signal flat, not every such curve was filed as active; inconclusive = small, poorly fitted or top-dose-only effect, or a change in a side signal; inactive = no such curve, though single readings can be large or run the other way; % of control where 0% means no effect;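 note: the control signal comes from parental cells without the receptor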
Target sequence (P16473 whole entry, looked up): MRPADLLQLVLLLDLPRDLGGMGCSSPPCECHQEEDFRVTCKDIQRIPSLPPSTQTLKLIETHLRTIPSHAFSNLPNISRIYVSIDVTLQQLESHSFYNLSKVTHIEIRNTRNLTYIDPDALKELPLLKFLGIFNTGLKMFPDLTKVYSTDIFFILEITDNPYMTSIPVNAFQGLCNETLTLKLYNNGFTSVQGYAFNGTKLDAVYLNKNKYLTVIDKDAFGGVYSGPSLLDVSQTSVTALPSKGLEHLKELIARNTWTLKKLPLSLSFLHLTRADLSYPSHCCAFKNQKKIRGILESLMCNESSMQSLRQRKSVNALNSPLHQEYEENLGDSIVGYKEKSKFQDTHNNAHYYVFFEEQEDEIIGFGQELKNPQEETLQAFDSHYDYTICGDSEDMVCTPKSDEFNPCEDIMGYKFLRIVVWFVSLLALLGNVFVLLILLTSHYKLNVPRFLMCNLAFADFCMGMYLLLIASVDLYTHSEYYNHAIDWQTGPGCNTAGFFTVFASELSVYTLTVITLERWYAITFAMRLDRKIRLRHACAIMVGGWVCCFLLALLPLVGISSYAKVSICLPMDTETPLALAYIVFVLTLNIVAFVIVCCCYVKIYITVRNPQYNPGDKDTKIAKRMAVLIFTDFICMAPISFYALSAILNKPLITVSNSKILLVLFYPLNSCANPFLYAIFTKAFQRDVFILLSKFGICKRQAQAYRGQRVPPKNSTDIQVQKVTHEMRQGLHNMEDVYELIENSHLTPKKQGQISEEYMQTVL
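cAMP rise detected as CNG-channel membrane depolarization by fluorescent dye (emission 590 nm), 30 min after compound, following 60 min dye loading containing 100 uM RO 20-1724 at room temperature. Cells: TSHR/CNG HEK 293, with parental CNG HEK 293 as control.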
An asterisk follows results filed as active; u = inconclusive; x = no result shown; [ ] = another dose, or the depositor's remark. Unless noted, calls come from the whole dose curve; as a rule, active = well fitted curve in the direction sought with a large enough effect; inconclusive = small, poorly fitted or top-dose-only effect, or another doubt; inactive = no such curve, though single readings can be large; an effect the other way counts as inactive or inconclusive. Potency is the fitted concentration of half-maximal effect.

SMILES | HEK293 cAMP cs | IkB sig inh | p53ts 32C tox | p53ts 39C tox | Imprint erasure | TSHR ag
O=C(CSc1nc2sc3c(c2c(=O)[nH]1)CCCC3)Nc1ccccc1F | x | u | 8% | -26% | -6%[10.9 µM] | x
CCCc1cc(C(=O)N(C2CCCCC2)C2CCCCC2)no1 | 25% | 8% | 19% | -8% | -29% | 20µM*
CC1CCN(S(=O)(=O)c2ccc3c(c2)CCC(=O)N3CC(=O)Nc2cccc(C#N)c2)CC1 | x | 1% | 9% | -1% | -11%[10.9 µM] | x
CCOC(=O)c1cc(-c2ccco2)nc2c1c(C)nn2-c1ccccc1 | 17% | -2% | -4% | -12% | 9% | 3.2µM*
CC(C)CCNC(=O)c1ccc2c(c1)N(Cc1ccccc1F)C(=O)c1ccccc1S2(=O)=O | x | 1% | 13% | -10% | -15%[10.9 µM] | x
O=C(Nc1ccc2c(c1)OCO2)c1nn(-c2ccccc2)c(=O)c2ccccc12 | 25µM* | u | -4% | -8% | -11% | u
O=C(NCc1ccc2c(c1)OCO2)c1ccccn1 | 12% | 0% | -8% | 4% | -37% | 2%
CCNC(=O)c1ccc(NC(=O)N2CCCCc3ccccc32)cc1 | x | 0% | 7% | 9% | 11%[10.9 µM] | x
Cc1cccc(N2CCN(C(=O)CS(=O)(=O)Cc3nc(-c4ccccc4C)oc3C)CC2C)c1 (stereo not drawn) | x | u | -6% | -11% | 3%[10.9 µM] | x
COc1ccc2c(c1)c1c(c(=O)n(Cc3ccccc3)c(=O)n1Cc1cc(C)ccc1C)n2C | x | -2% | 1% | -1% | 17%[10.9 µM] | x
Cc1ccc(Nc2nc(N)nc(CSc3nncn3C)n2)cc1 | x | x | u | 13µM* | x | x
CCc1ccccc1N1CC(c2nc3ccccc3n2Cc2cccc(C)c2)CC1=O (stereo not drawn) | x | u | 9% | 2% | 8%[10.9 µM] | x
Cc1c(C(=O)NCC(c2ccc(Cl)cc2)N2CCOCC2)oc2ccccc12 (stereo not drawn) | x | u | 9% | 0% | -10%[10.9 µM] | x
CC(c1ccco1)N(C(=O)c1cccs1)c1ccccn1 (stereo not drawn) | 4% | 1% | 1% | 0% | -9% | 3%
CCOC(=O)c1cc(C#N)c(SCc2ccc(C#N)cc2)nc1C | 32µM* | -1% | -25% | -2% | 13% | u
COc1ccc(CNc2nc(-c3ccc(N(C)C)cc3)nc3ccccc23)c(OC)c1 | -21% | 6%[11.4 µM] | 13µM* | 16µM* | -33% | -20%
CCN1CCN(Cc2ccc(NC(=O)Nc3ccccc3Cl)cc2)CC1 | 7% | 1% | 10µM* | 7.9µM* | -16% | 8%
COc1ccc(C(=O)CSc2cc(C)nc(SCC(=O)c3ccc(C)cc3)n2)cc1 | x | x | -7% | 36% | x | x
CCn1c(SCC(=O)Nc2ccccc2N2CCCCC2)nc2c1c(=O)n(C)c(=O)n2C | 16µM* | u | -6% | -11% | -6% | u
O=C(C1CC1)N1CCc2cc(Br)cc(S(=O)(=O)NCC3COc4ccccc4O3)c21 (stereo not drawn) | 16µM* | u | 1% | 2% | -15% | u
COc1ccc(-c2nc(SCC(=O)Nc3cccc(C(C)=O)c3)n[nH]2)cc1 | x | u | u | 32µM* | -12%[10.9 µM] | x
Cc1cccc2c(=O)cc(CSc3ccccc3NC(=O)c3cccc(Cl)c3)[nH]c12 | x | -1% | 4% | -10% | 10%[10.9 µM] | x
Cc1ccc(C)c(Cn2c(CO)nc3ccccc32)c1 | 25µM* | -3% | -15% | 0% | -24% | u
CSc1ccc(CCNC(=O)C(C)n2nc(C)c3sc4ccccc4c3c2=O)cc1 (stereo not drawn) | x | -3% | 10µM* | 10µM* | -34%[10.9 µM] | x
COc1ccc2[nH]c(=O)c(CN(Cc3nnnn3Cc3ccco3)C3CCCCC3)cc2c1 | 20% | 1% | -4% | -6% | -12% | 4%
SMILES | HEK293 cAMP cs | IkB sig inh | p53ts 32C tox | p53ts 39C tox | Imprint erasure | TSHR ag
CCc1cc2c(cc3c(=O)n(CC(=O)NC4CCC(C)CC4)nc(CC)n32)s1 (stereo not drawn) | x | -3% | -3% | u | -5%[10.9 µM] | x
COc1ccc(C2CC(=O)N(CC(=O)Nc3ccc(C)c(Cl)c3)c3ccccc3S2)cc1OC (stereo not drawn) | x | u | 6% | -21% | -12%[10.9 µM] | x
Cc1cc(C)c(Cn2c(C)c(CNCCCc3ccccc3)c(C(=O)O)c2C)c(C)c1 | x | u | 17% | -19% | -3%[10.9 µM] | x
CC1(C)Cc2cccc(OCC(=O)N3CCN(c4ccccc4)CC3)c2O1 | x | x | 13% | -4% | x | x
COc1ccc(CNc2nc(-c3ccc(C(=O)N(C)C)cc3)nc3ccccc23)c(OC)c1 | 22% | -2%[11.4 µM] | -21% | -16% | -9% | 25µM*
Cc1ccc(Cn2c(C(=O)O)c(CNCc3ccc(OC(C)C)cc3)c3ccc(C)cc32)cc1 | x | u | -7% | 16µM* | -14%[10.9 µM] | x
c1csc(CNc2ccnc(-c3ccc4c(c3)OCO4)n2)c1 | u | 2%[11.4 µM] | 13µM* | 10µM* | -14% | u
CCOC(=O)c1ccccc1NC(=O)Cn1c(-c2nonc2N)nc2ccccc21 | 25µM* | 7% | -1% | -4% | -19% | u
CN(C)c1ccc(-c2nc(N(C)C)c3ccccc3n2)cc1 | 9% | -9%[11.4 µM] | -17% | -23% | -8% | x
Cc1ccc(Cl)cc1-n1c(=O)cc(N2CCN(c3ccccc3)CC2)[nH]c1=O | x | u | 0% | -23% | 5%[10.9 µM] | x
CCCn1c(=N)n(CC(O)COc2cccc(C)c2)c2ccccc21 (stereo not drawn) | 16µM* | u | -14% | -23% | -17% | u
N#CCCCSc1nnc(-c2ccc(Cl)cc2)n1-c1ccccc1 | 25µM* | 7% | 4% | 2% | -8% | u
Cc1occc1-c1nnc(SCC(=O)NCCc2ccccc2)n1Cc1ccccc1 | 20µM* | u | 6% | 4% | -8% | u
COc1ccc(C(=O)Nc2cccc(C)c2)cc1 | 11%[11.4 µM] | u | 6.3µM* | 5µM* | -87% | 16%[11.4 µM]
Cc1ccc(/C=C/c2nc3ccccc3[nH]2)cc1 | x | u | 0.5µM* | 0.5µM* | -91%[10.9 µM] | x
Cc1ccc(S(=O)(=O)Nc2cccc(-c3ccc(N4CCCCC4)nn3)c2)s1 | x | -1% | 13µM* | 1µM* | -11%[10.9 µM] | x
O=c1c(-c2ccc(F)cc2)nc2cnc(Nc3ccccc3)nc2n1C[C@H]1CCCO1 | -1% | 0%[11.4 µM] | -1% | -7% | u | 7%
CC(NC(=O)CSc1nc2c(c(C(F)(F)F)n1)CCc1ccccc1-2)c1ccccc1 (stereo not drawn) | x | x | 1% | 8% | x | x
